Consider 39 molecules from PubChem BioAssay (NCI).

Where “and” joins values, the source holds several entries; their conditions need not be identical. Equal values may be shown once. This is part of a sample that, as a whole, favours compounds with a hit. Of some 83,000 tested, about 20% had one in any assay.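 Testing used 96-well plates and a 48-hour single-concentration exposure. Example: -40 means 40% of the starting cells died.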 Values without a mark were called inactive. Calls of active or inactive are those of the source. How the source made its calls: active means growth percent below 10; inactive means the rest.

For this assay, the system named is MDA-MB-468 breast. The experiment in a line: NCI-60 one-dose screen, 48 h (100 = growth as untreated, 0 = no growth, -100 = all killed). The conditions noted are these: 10 µM unless noted.
`C=C1C(=O)O[C@H]2[C@H]1CC/C(COC(=O)C(C)c1ccc(CC(C)C)cc1)=C\CC[C@@]1(C)O[C@@H]21` (some centres undefined): the growth is 6.36% (active).

Take `Oc1ccc(O)c(-[n+]2ccccc2)c1`: the growth was 91.8%.

With `O=C(Oc1cccc2ccccc12)Oc1cccc2ccccc12`, the growth is 117%.

In the case of `CC1(C)CC[C@]2(C(=O)O)CC[C@]3(C)C(=CC[C@@H]4[C@@]5(C)C/C(=C/c6ccco6)C(=O)C(C)(C)[C@@H]5CC[C@]43C)[C@@H]2C1`, the growth was -3.74% [100 µM] (active).

Turning to `Brc1ccc(-n2cc(-c3nn[nH]n3)c(-c3cccs3)n2)cc1`, the growth is 92.4%.

Consider `CCOC(=O)N(O)c1ccc(/C=C/c2ccccc2)cc1`, for which the growth is -59.5% (active) and -52.6% (active).

For `CCC(C)Oc1cc(/C=N/NC(=O)c2cnn3c2NC(c2ccccc2)C3)ccc1OC` (centres undefined), the growth was 19.1%.

In the case of `COc1cc2ncnc(Nc3ccc(F)c(Cl)c3)c2cc1OCC(=O)N1CCCCC1`, the growth was -41.9% (active).

`Cc1nc2c(c(-c3ccccc3)n1)Cc1c(ccc3ccccc13)O2`: the growth was 90.5%.

Consider `CN1CCN(c2nc(NCCNc3ccnc4cc(Cl)ccc34)c3ccccc3n2)CC1`, for which the growth is -51.6% (active).

Regarding `CNC(=O)c1cc(Oc2ccc3nc(NC(=O)c4cc(C(F)(F)F)cc(C(F)(F)F)c4)sc3c2)ccn1`, the growth was 23%.

With `OCc1nnn(-c2ccccc2)c1CO`, the growth is 125%.

For the molecule `CCNC(=O)Oc1ccc(/C(=C(/C)Cc2ccc(OC)cc2)c2ccc(OCCN3CCCC3)cc2)cc1`, the growth was 61.9%.

Consider `CCOc1ccc(Nc2nc(-c3c(C)nc4ncccn34)cs2)cc1`, for which the growth is 30.2%.

Turning to `Cc1ccccc1CNc1c2ccccc2nc2ccccc12`, the growth is 5.84% (active).

In the case of `Cn1cc(CNc2nc3ccc(OC/C(=C/F)CN)cc3o2)ccc1=O`, the growth is 107%.

For `Nc1ncc(-c2cnn(C3CCNCC3)c2)cc1-c1nc2cc(Cl)ccc2o1`, the growth was -94.3% (active).

As for `O=C1CC(c2ccc3c(c2)OCO3)c2ncn(-c3ccc(Cl)cc3)c2N1` (centres undefined), the growth was 13%.

For `COc1cccc2nc(Nc3ccc(NC(=O)c4ccc5ncccc5c4)cc3)ccc12`, the growth was 88.9%.

With `CCOc1nc(-c2ccccc2)cc2c(O)c(C(=O)NN)[nH]c(=O)c12`, the growth is 110%.

With `Cc1ccc(=O)n(-c2ccc(Br)cc2F)c1`, the growth is 102%.

As for `COc1ccc(/C(=C/c2cc(OC)c(OC)c(OC)c2)[N+](=O)[O-])cc1`, the growth is -75.2% (active).

Take `COC1=CC(c2ccc[nH]2)=N/C1=C\c1[nH]c(C)c(C(=O)CCCCC(=O)Oc2ccc3c(c2)CCC2C3CC[C@]3(C)[C@@H](O)CC[C@@H]23)c1C` (some centres undefined): the growth is 52.2%.

With `O=C(/C=C/c1ccc(Cl)nc1)c1ccc(Cl)cc1Cl`, the growth is 91.5%.

Take `CCSc1nnc2c3cc(Br)ccc3n(C)c2n1`: the growth was 115%.

`C=C1C(=O)O[C@H]2[C@H]1CC/C(COC(=O)N[C@H]1C[C@H](O[C@H]3C[C@](O)(C(=O)CO)Cc4c(O)c5c(c(O)c43)C(=O)c3c(OC)cccc3C5=O)O[C@@H](C)[C@H]1O)=C\CC[C@@]1(C)O[C@@H]21`: the growth is -55.9% (active).

Regarding `C[N+]1=C(/C=C\C=C\c2ccccc2)C(C)(C)c2ccccc21`, the growth is -14.9% (active).

Turning to `COc1cnc2c(c1)C(=O)c1c-2n(CCCBr)c(=O)c2cc([N+](=O)[O-])ccc12`, the growth was -15.8% (active).

`CCN1CCN(C(=O)[C@]23CCC(C)(C)C[C@@H]2C2=CC[C@@H]4[C@@]5(C)C/C(=C/c6ccncc6)C(=O)C(C)(C)[C@@H]5CC[C@@]4(C)[C@]2(C)CC3)CC1`: the growth is -49.8% (active).

As for `Clc1ccc(-c2noc(/C=C\c3ccccc3)n2)cc1`, the growth is 97.7%.

Regarding `Cc1cc2cc3cc(C)c(N(C)C)cc3[n+](C)c2cc1N(C)C`, the growth was 27.1%.

With `CSc1nc2ccc(C)cc2cc1/C=C1/C=C(c2ccccc2)NC1=O`, the growth was 49.1%.

For the molecule `COc1cc2cc3c(nc2cc1OC)CCN3Cc1ccc(NC(=O)c2ccc(Cl)c(C(F)(F)F)c2)cc1`, the growth is 12.9%.

With `CCCCc1oc2ccccc2c1C(=O)c1ccc(O)cc1`, the growth was 78.4%.

For the molecule `CCN(CC)C(=O)c1cccnc1`, the growth is 109%.

Take `N#C/C(=C\c1ccc(F)cc1)n1nc2cccc(F)c2n1`: the growth was 21.6%.

Consider `O=C1OCC2=C1C(c1ccccc1)c1cc3c(cc1N2CCO)OCCO3` (centres undefined), for which the growth is -63.7% (active).

On to `BrCCCc1n(Cc2ccc3ccccc3c2)c2ccccc2[n+]1Cc1ccc2ccccc2c1`, for which the growth was -68% (active).

For the molecule `CCCCn1c(Cc2ccc(OC)cc2)nc2cc(OC)c(OC)cc2c1=O`, the growth was 46.7%.
